Assay results reported in PubChem BioAssay AID907 (National Center for Advancing Translational Sciences (NCATS), 2007).
The list shows a part of the results. Records with an inconclusive call do not appear. Activity calls are given as the source filed them. The call rests on the fitted dose curve; in most records, active means well fitted activation curve with a large enough effect; inconclusive means small, poorly fitted or top-dose-only effect, or effect the other way; inactive means flat fitted curve, though single readings scatter.

Assay: Confirmation Concentration-Response Assay for Cell signaling CRE-BLA (Fsk stim) - HEK293 CREB Luciferase
Details: HEK293 CRE-luc2P, NKH477 EC10 potentiation, luminescence, 4 h
Excerpt: NIH Molecular Libraries Screening Centers Network [MLSCN] NIH Chemical Genomics Center [NCGC] MLSCN Grant: 1X01MH079867-01 Assay Provider: Marshall W. Nirenberg, U.S. National Heart, Lung and Blood Institute CRE Luciferase Assay Overview Memories persist for different lengths of time, from seconds or minutes to a lifetime. There are two kinds of memory: short-term memory (STM) and long-term memory (LTM). STM lasts for minutes to hours, which maybe mediated by modifications of molecules involved in synaptic functions. LTM lasts for days or longer, and may be due to the formation of new synapses or restructuring of existing synapses. LTM, but not STM, requires gene transcription and synthesis of proteins. CREB (cyclic-AMP Responsive Element Binding Protein) is one of the candidates plays an important role for enhancement of some types of LTM. CREB, a family of transcription factors, regulates the transcription of genes containing cAMP Responsive Elements (CRE). CRE is a nucleotide sequence often found in the promoter regions of genes that are binding sites for CREB. Using a luciferase reporter-gene under control of cAMP responsive element, a cell-based assay [CRE-luc2P HEK293 developed by Promega] was used to measure forskolin-induced signaling. The selected compounds were measured for their ability to modulate positively the action of EC10 NKH 477, a water soluble forskolin, on reporter gene activity. Compounds were screened in a titration series in 1536-well format. Positive modulators were identified based on the AC50 values derived from the screening data.
NCGC Assay Protocol Summary 2500 cells/5uL in DEME with 1% FBS was dispensed into 1536-well plates and cells were cultured at 37 degrees Celsius overnight. Next day 23 nL of compounds or DMSO were delivered to each well using a pin tool, and 1uL of EC10 level of NKH 477, or EC100 level of IBMX, a PDE inhibitor, in the present of NKH 477, or assay medium was added. And then the plates were incubated at 37 degrees Celsius for 4 hours. 6 uL of Bright-Glo luciferase (Promega, WI) was added to each well. After incubated at room temperature for 10min the plates were measured for luminescence intensity on a ViewLux (Perkin Elmer) detector. Keywords: NIH Roadmap, MLSCN, MLSMR, qHTS, NCGC, CRE, luciferase, reporter-gene assay.

Potency, active:
CCc1nc(Nc2ccc3nccnc3c2)c2oc3ccccc3c2n1 1.26 µM, COc1ccc(CCNC(=O)CSc2nc(C)nc3c2oc2ccccc23)cc1OC 10 µM, Cc1nn(-c2ccccc2)c2sc(C(=O)N(Cc3ccco3)C(C)C(=O)NC(C)(C)C)cc12 (stereo not given) 4.47 µM, Cc1nc(SCC(=O)Nc2cc(C)on2)c2c3c(sc2n1)CCCC3 4.47 µM, CC1CCc2sc3nc(N4CCN(CCO)CC4)n4ncnc4c3c2C1 (stereo not given) 12.6 µM
